Source: PubChem BioAssay (Tox21)
Values joined by “and” are separate entries in the source; they are usually repeats but may differ in a detail not shown here. Identical values can stand only once. Inconclusive results are not listed. More than one record can exist for a structure, and the calls need not agree. Active and inactive are the calls of the source. Unless noted, calls come from the whole dose curve; as a rule, active = well fitted curve in the direction sought with a large enough effect in the repeat runs; inconclusive = weak or mixed curves; inactive = no such curve, though single readings can be large; an effect the other way counts as inactive or inconclusive.

How the values were obtained:
[1] = qHTS assay to identify small molecule agonists of the androgen receptor (AR) signaling pathway in the presence of an antagonist - cell viability counter screen (AID 1259379); note: nearly all actives have a fitted effect of over 25% in size; note: potency is the fitted concentration of half-maximal effect
How it was run: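 Nilutamide-containing (3.0uM final) MDA-kb2 cultures, 3,000 cells/well, were treated with compounds across 15 concentrations. After 16 hr at 37C with no CO2, cell viability was determined by CellTiter-Fluor fluorescence in the luciferase assay wells.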

[2] = qHTS assay to identify small molecule antagonists of the estrogen receptor beta (ER-beta) signaling pathway - cell viability counter screen (AID 1259382); note: nearly all actives have a fitted effect of over 55% in size; note: potency is the fitted concentration of half-maximal effect
How it was run: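 Viability is scored by CellTiter-Glo luminescence (30 min, room temperature) in ER-beta-UAS-bla HEK293T wells already read for reporter fluorescence. Compound exposure lasts 16 hr at 37C alongside 1nM 17-beta-estradiol in charcoal-stripped serum medium.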

[3] = molecular target: Estrogen receptor (Homo sapiens) (UniProt P03372); assay: qHTS assay to identify small molecule agonists of the estrogen receptor alpha (ER-alpha) signaling pathway in the presence of an antagonist (AID 1259383; calls by dose curve; note: nearly all actives have a fitted effect of over 15% in size; note: potency is the fitted concentration of half-maximal effect; for activation: top concentration of the series differs between compounds)
How it was run: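 Readout was ERE-driven luciferase luminescence in VM7Luc4E2 cells, which express full-length ER-alpha endogenously. Compounds were tested at 15 concentrations for 22hr alongside 10.0nM ICI-182,780 (final concentration).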

[4] = qHTS assay to identify small molecule agonists or antagonists of the thyroid stimulating hormone receptor (TSHR) signaling pathway - wild type cell line counter screen (AID 1259384; calls by dose curve)
How it was run: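 Wild-type Hek293 cells, 800/well, 18 h at 37C, then compound with Ro20-1724 for 30 min RT. cAMP by HTRF (cAMP-d2/anti-cAMP cryptate), 1 h RT, fluorescence read. 15 concentrations, triplicates.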

[5] = molecular target: Thyrotropin receptor (Homo sapiens) (UniProt P16473); assay: qHTS assay to identify small molecule antagonists of the thyroid stimulating hormone receptor (TSHR) signaling pathway (AID 1259385; calls by dose curve; note: nearly all actives have a fitted effect of over 20% in size)
How it was run: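 TSHR-HEK293 cells (800/well) plated 18 h, then compounds with Ro20-1724 and TSH at 1.5 ng/mL final, 30 min at room temperature. cAMP quantified by HTRF (cAMP-d2/anti-cAMP-cryptate, 1 h); 15 concentrations in triplicate.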

[6] = qHTS assay to identify small molecule agonists of the estrogen receptor alpha (ER-alpha) signaling pathway in the presence of an antagonist - cell viability counter screen (AID 1259386);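 note: cells exposed to compounds for 22 h at 37 °C before the viability read; nearly all actives have a fitted effect of over 30% in size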; note: potency is the fitted concentration of half-maximal effect
How it was run: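 In this counter screen, compound effects on VM7Luc4E2 viability were tested in the presence of the antagonist ICI-182,780 at 10.0nM final. Compounds were dosed at 15 concentrations, exposure lasted 22hr, and the CellTiter-Fluor signal was read.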

[7] = molecular target: Progesterone receptor (Homo sapiens) (UniProt P06401); assay: qHTS assay to identify small molecule agonists of the progesterone receptor (PR) signaling pathway (AID 1346784; calls by dose curve; note: nearly all actives have a fitted effect of over 30% in size)
How it was run: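 PR-UAS-bla HEK 293T cells carrying a UAS-driven beta-lactamase reporter were seeded in medium with 2% charcoal-stripped FBS, preincubated 6 hr at 37C, then exposed to compounds in DMSO for 16 hr; agonism was read by LiveBLAzer B/G FRET fluorescence.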

[8] = molecular target: Progesterone receptor (Homo sapiens) (UniProt P06401); assay: qHTS assay to identify small molecule antagonists of the progesterone receptor (PR) signaling pathway (AID 1346795; active = well fitted inhibition curve with a large enough effect in the signal ratio in the repeat runs, not every such curve was filed as active; the % refers to the signal ratio; note: potency is the fitted concentration of half-maximal effect)
How it was run: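 PR-UAS-bla HEK293T cells carrying a UAS-driven beta-lactamase reporter were plated in medium with 2% charcoal-stripped FBS and rested 6 hr at 37C. Compounds were added with 1 nM R5020 (final) for 16 hr, then FRET substrate loaded 2 hr at room temperature.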

[9] = qHTS assay to identify small molecule antagonists of the progesterone receptor (PR) signaling pathway - cell viability counter screen (AID 1346798); note: series mostly up to about 92 µM; nearly all actives have a fitted effect of over 50% in size
How it was run: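 PR-UAS-bla HEK293T cells in medium with 2% charcoal-stripped FBS were treated with compounds plus R5020 for 16 hr at 37C. Cell viability was then read by CellTiter-Glo luminescence after 30 min at room temperature in the same wells.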

[10] = qHTS assay to identify small molecule agonists of the progesterone receptor (PR) signaling pathway - cell viability counter screen (AID 1346799; calls by dose curve; note: nearly all actives have a fitted effect of over 45% in size; note: potency is the fitted concentration of half-maximal effect)
How it was run: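 PR-UAS-bla HEK293T cells, 3,000 per well in medium with 2% charcoal-stripped FBS, were preincubated 6 hr at 37C, then exposed to compounds for 16 hr; viability was read as CellTiter-Glo luminescence after 30 min at room temperature.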

[11] = qHTS assay to identify small molecule antagonists of the TGF-beta/Smad signaling pathway - cell viability counter screen (AID 1346824); note: nearly all actives have a fitted effect of over 50% in size
How it was run: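 SBE-bla HEK 293T cells, incubated overnight, then compound plus 0.25 ng/mL TGF-beta1 (stock added) for 5 hr at 37 C. Viability was read in the same wells by CellTiter-Glo luminescence after 30 min at room temperature.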

[12] = qHTS assay to identify small molecule agonists of the TGF-beta/Smad signaling pathway - cell viability counter screen (AID 1346829); note: nearly all actives have a fitted effect of over 45% in size; note: potency is the fitted concentration of half-maximal effect
How it was run: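 Compound-treated SBE-bla HEK 293T cells (5 hr, 37 C) were assessed for viability with CellTiter-Glo in parallel with the reporter read.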

[13] = qHTS assay to identify small molecule agonists of the TGF-beta/Smad signaling pathway (AID 1346859; active = well fitted activation curve with a large enough effect in the signal ratio in the repeat runs, not every such curve was filed as active; the % refers to the signal ratio; note: series mostly up to about 77 µM)
How it was run: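 HEK 293T cells stably carrying a beta-lactamase reporter driven by the Smad binding element were seeded overnight, exposed to DMSO-dissolved compounds for 5 hr at 37 C, 5% CO2, then loaded with FRET substrate for 2 hr at room temperature.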

[14] = molecular target: Thyrotropin-releasing hormone receptor (Homo sapiens) (UniProt P34981); assay: qHTS assay to identify small molecule antagonists of the thyrotropin-releasing hormone receptor (TRHR) signaling pathway (AID 1346877; active = well fitted inhibition curve with a large enough effect in the repeat runs, not every such curve was filed as active; note: series mostly up to about 51 µM)
How it was run: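 Kinetic fluorescence (3 min, 1 s resolution) following stimulation with TRH at 1 nM final; HEK293 cells bearing human TRHR; 5 min compound preincubation at RT; concentration-response over 15 points, triplicates.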

[15] = molecular target: Thyrotropin-releasing hormone receptor (Homo sapiens) (UniProt P34981); assay: qHTS assay to identify small molecule agonists of the thyrotropin-releasing hormone receptor (TRHR) signaling pathway (AID 1346891; calls by dose curve; note: potency is the fitted concentration of half-maximal effect; for activation: series mostly up to about 58 µM)
How it was run: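 TRHR-expressing HEK293 cells were plated 18 h at 37 °C/5% CO2, loaded with calcium dye 2 h at 37 °C, then given compound in DMSO; fluorescence was read kinetically for 3 min at 1 s intervals.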

[16] = Human pregnane X receptor (PXR) small molecule agonists, qHTS cell viability counter screen (AID 1346977); note: nearly all actives have a fitted effect of over 50% in size; note: potency is the fitted concentration of half-maximal effect
How it was run: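 PXR-Luc HepG2 cells in medium with 5% charcoal-stripped FBS were pre-incubated 5hr, then exposed to compounds for 24hr at 37C. Viability was read in the same wells by CellTiter-Fluor fluorescence, reagent added after 23hr with a 1hr incubation.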

[17] = Caspase-3/7 induction in HepG2 cells by small molecules, qHTS assay (AID 1346978); note: nearly all actives have a fitted effect of over 15% in size; note: potency is the fitted concentration of half-maximal effect
How it was run: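 Wild-type HepG2 cells, 2,000/well, settled 5 hr at 37 C and 5% CO2, then compound-treated for 17 hr; caspase-3/7 activity read by luminescent Caspase-Glo 3/7 after 30 min at room temperature.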

[18] = qHTS assay to identify small molecule agonists of the estrogen receptor beta (ER-beta) signaling pathway - cell viability counter screen (AID 1259380); note: nearly all actives have a fitted effect of over 30% in size; note: potency is the fitted concentration of half-maximal effect
How it was run: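 Steps: plate ER-beta-UAS-bla HEK293T cells, rest 6 hr; add compounds in DMSO; incubate 16 hr at 37C, 5% CO2; add FRET substrate 2 hr; add CellTiter-Glo, wait 30 min at room temperature; read luminescence.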

[19] = molecular target: Androgen receptor (Homo sapiens) (UniProt P10275); assay: qHTS assay to identify small molecule agonists of the androgen receptor (AR) signaling pathway in the presence of an antagonist (AID 1259381; calls by dose curve; note: nearly all actives have a fitted effect of over 15% in size)
How it was run: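 Reporter-gene luminescence from MDA-kb2 cells exposed 16hr at 37C (0% CO2) to 15-point compound titrations with 3.0uM final nilutamide as AR antagonist.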

Measured: Potency

Sequence of Estrogen receptor (Homo sapiens) (P03372 whole entry, looked up): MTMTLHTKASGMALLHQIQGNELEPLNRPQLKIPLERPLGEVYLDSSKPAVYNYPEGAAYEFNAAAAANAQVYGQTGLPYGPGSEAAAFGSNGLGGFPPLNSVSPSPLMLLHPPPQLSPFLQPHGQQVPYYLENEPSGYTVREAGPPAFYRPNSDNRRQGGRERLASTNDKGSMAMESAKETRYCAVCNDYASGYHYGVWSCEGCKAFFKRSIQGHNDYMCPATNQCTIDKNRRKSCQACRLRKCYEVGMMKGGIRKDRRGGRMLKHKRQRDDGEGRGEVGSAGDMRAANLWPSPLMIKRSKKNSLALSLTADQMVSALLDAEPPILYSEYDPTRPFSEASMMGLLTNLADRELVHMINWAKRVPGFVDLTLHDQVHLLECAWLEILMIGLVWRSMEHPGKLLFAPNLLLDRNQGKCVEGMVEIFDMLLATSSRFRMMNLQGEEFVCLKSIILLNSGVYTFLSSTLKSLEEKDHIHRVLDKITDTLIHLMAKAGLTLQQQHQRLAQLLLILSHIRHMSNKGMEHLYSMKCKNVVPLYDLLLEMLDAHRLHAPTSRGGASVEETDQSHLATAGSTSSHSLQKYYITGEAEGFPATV
Sequence of Progesterone receptor (Homo sapiens) (P06401 whole entry, looked up): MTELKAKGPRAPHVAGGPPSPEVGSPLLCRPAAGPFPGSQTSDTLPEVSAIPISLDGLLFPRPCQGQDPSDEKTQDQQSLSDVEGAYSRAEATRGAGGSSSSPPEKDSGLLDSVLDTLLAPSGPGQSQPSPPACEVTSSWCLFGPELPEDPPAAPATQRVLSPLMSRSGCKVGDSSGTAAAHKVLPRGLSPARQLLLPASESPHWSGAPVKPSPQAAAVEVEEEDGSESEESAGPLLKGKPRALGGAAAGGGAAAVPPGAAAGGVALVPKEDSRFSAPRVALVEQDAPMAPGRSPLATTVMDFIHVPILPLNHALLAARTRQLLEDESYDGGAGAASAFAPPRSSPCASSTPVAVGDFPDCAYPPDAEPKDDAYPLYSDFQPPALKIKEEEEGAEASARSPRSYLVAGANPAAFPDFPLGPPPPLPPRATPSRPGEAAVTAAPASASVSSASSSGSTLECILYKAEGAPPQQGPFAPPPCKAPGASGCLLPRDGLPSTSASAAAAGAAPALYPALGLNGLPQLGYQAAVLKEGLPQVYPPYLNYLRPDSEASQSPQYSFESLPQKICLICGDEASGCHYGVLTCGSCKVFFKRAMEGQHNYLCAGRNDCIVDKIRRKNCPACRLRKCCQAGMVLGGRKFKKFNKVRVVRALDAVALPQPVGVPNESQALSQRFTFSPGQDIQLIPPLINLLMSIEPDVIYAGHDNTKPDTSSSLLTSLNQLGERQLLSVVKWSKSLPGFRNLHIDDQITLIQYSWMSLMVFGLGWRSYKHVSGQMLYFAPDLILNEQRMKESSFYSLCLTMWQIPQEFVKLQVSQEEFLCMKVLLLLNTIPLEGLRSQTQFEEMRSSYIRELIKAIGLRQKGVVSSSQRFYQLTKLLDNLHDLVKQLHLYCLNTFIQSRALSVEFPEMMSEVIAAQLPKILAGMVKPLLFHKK
Sequence of Thyrotropin-releasing hormone receptor (Homo sapiens) (P34981 whole entry, looked up): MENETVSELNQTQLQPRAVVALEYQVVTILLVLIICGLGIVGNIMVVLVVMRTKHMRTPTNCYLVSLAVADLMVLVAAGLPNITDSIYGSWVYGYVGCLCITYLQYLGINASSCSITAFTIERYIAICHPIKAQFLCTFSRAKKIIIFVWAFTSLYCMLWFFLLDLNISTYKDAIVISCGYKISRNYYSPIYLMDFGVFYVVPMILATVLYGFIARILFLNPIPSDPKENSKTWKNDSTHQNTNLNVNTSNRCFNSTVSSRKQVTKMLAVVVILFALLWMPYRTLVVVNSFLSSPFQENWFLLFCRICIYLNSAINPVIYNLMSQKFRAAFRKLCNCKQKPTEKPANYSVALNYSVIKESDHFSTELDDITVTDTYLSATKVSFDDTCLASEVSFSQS
Sequence of Thyrotropin receptor (Homo sapiens) (P16473 whole entry, looked up): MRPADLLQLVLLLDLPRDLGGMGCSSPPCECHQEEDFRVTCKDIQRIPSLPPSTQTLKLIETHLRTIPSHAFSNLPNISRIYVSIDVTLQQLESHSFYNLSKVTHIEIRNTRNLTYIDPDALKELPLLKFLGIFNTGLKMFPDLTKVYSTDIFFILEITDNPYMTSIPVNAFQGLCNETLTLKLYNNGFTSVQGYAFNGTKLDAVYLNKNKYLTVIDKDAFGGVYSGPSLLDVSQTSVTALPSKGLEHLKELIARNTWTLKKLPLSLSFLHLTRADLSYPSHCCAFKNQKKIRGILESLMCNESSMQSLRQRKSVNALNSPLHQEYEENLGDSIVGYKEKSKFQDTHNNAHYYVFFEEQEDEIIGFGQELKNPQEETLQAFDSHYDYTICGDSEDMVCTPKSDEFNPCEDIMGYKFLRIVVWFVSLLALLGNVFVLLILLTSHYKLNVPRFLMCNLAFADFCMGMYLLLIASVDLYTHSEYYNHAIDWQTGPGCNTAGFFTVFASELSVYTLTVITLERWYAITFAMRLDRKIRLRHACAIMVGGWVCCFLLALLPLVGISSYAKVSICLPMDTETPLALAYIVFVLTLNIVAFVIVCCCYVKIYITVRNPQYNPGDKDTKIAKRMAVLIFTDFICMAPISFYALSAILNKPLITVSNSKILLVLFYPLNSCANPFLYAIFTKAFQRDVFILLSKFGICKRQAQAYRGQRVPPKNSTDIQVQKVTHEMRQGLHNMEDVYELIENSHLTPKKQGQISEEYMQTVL
Sequence of Androgen receptor (Homo sapiens) (P10275 whole entry, looked up): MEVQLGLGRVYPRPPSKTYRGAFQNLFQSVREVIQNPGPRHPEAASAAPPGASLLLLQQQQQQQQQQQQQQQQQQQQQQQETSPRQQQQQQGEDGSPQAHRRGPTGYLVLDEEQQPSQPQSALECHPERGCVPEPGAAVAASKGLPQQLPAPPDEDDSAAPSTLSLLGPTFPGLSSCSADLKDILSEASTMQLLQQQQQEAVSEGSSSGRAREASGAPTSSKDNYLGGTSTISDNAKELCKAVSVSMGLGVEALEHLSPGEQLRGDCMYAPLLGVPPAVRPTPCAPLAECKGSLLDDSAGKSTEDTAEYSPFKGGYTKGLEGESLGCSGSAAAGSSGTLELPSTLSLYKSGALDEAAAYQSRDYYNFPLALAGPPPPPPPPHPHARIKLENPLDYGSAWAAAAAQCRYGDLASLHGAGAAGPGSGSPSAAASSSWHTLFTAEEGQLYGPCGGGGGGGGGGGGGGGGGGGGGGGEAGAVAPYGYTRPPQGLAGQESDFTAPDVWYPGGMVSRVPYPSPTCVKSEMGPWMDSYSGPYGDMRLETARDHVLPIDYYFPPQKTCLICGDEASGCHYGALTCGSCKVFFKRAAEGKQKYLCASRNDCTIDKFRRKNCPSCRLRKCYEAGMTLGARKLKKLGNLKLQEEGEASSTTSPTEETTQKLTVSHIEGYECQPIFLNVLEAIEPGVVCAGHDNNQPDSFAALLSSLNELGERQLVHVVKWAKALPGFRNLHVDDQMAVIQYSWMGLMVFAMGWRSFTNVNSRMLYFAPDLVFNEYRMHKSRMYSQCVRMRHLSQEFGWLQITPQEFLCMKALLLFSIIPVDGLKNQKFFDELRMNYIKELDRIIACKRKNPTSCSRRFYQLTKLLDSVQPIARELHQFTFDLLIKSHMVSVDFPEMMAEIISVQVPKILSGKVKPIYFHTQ

CCCCOCCO
inactive: [1] | [2] | [3] | [4] | [5] | [6] | [7] | [8] | [9] | [10] | [11] | [12] | [13] | [14] | [15] | [16] | [17]

CC[Si](OC(C)=O)(OC(C)=O)OC(C)=O
inactive: [1] | [2] | [3] | [4] | [5] | [7] | [8] | [9] | [10] | [11] | [12] | [13] | [14] | [15] | [16] | [17]

COCC(C)O (stereo not drawn)
inactive: [1] | [18] | [2] | [3] | [4] | [5] | [7] | [8] | [9] | [10] | [11] | [12] | [13] | [14] | [15] | [16] | [17]

Oc1ccc2ccccc2c1
inactive: [1] | [18] | [19] | [2] | [4] | [5] | [6] | [7] | [9] | [10] | [11] | [12] | [16] | [17]
active: [8] 48.6 µM

O=C(c1ccc(O)cc1)c1ccc(O)cc1O
inactive: [1] | [18] | [2] | [4] | [5] | [7] | [11] | [12] | [13] | [14] | [15] | [16] | [17]
active: [3] 15.5 µM and 13.7 µM

O=C1N=C(O)CN1/N=C/c1ccc(-c2ccc([N+](=O)[O-])cc2)o1
active: [1] 30.6 µM and 23.7 µM | [16] 27.3 µM and 23.7 µM
inactive: [18] | [2] | [4] | [7] | [9] | [10] | [11] | [12] | [17]

OC[C@@H](O)[C@H](O)[C@H](O)[C@@H](O)CO
inactive: [1] | [18] | [2] | [3] | [4] | [5] | [6] | [7] | [8] | [9] | [10] | [11] | [12] | [13] | [16] | [17]

Cc1cc(O)c2c(c1)C(=O)c1cc(O)cc(O)c1C2=O
inactive: [18] | [2] | [4] | [5] | [7] | [9] | [10] | [11] | [12] | [14] | [15] | [17]
active: [1] 26.7 µM and 30.6 µM | [6] 15.4 µM | [8] 29.9 µM and 27.3 µM | [16] 29.9 µM

COC(=O)Nc1nc2ccc(Sc3ccccc3)cc2[nH]1
inactive: [1] | [18] | [2] | [4] | [5] | [7] | [9] | [11] | [12] | [13] | [14] | [15] | [16] | [17]

CC#C[C@]1(O)CC[C@H]2[C@@H]3CCC4=CC(=O)CCC4=C3[C@@H](c3ccc(N(C)C)cc3)C[C@@]21C
inactive: [1] | [2] | [3] | [4] | [5] | [6] | [7] | [9] | [10] | [11] | [12] | [14] | [15] | [16] | [17]

C=C1CC[C@H](O)CC1=C/C=C1\CCC[C@]2(C)[C@@H]([C@H](C)/C=C/[C@H](C)C(C)C)CC[C@@H]12
inactive: [1] | [4] | [5] | [7] | [9] | [10] | [11] | [12] | [16] | [17]
active: [2] 42.9 µM

C=C(C)C(=O)OCCCCCC
inactive: [1] | [2] | [3] | [4] | [5] | [6] | [7] | [8] | [9] | [10] | [11] | [12] | [13] | [14] | [15] | [16] | [17]

CCCCCCCCCCCCN
inactive and 21.9 µM (active): [12]
inactive and 30.6 µM (active): [16]
inactive: [1] | [4] | [5] | [6] | [7] | [8] | [9] | [10] | [14]
inactive and 61.1 µM (active): [17]
inactive and 38.9 µM (active): [15]
54.5 µM (active) and inactive: [2]

CC(C)n1c(/C=C/[C@@H](O)C[C@@H](O)CC(=O)O)c(-c2ccc(F)cc2)c2ccccc21
active: [18] 13.7 µM and 4.73 µM | [2] 15.4 µM | [10] 0.77 µM | [17] 12.2 µM
inactive: [1] | [7] | [11] | [12] | [13] | [14] | [15] | [16]

c1ccc2[nH]cnc2c1
inactive: [1] | [18] | [2] | [6] | [7] | [8] | [10] | [11] | [12] | [14] | [15] | [16] | [17]
